The values below come from PubChem BioAssay.

The nature of test [1]: reducers of endogenous Her2 protein level, primary screen, SKBR3 breast tumor cells, AlphaScreen, ATP viability (AID 461;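 active means Her2 level under about 52% in both replicate screens, with viability over 70% of control, limit read from the data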;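 on Her2 level: lower value means less Her2 protein in the cells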;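 on viability: percent of carrier control wells set as 100% viability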). The note with it: 18-24 h, measured here: SKBR3 viability, ATP luminescence, at 10 µM.
Test [2] deals with Receptor tyrosine-protein kinase erbB-2 (Homo sapiens) (UniProt P04626). Described as above. The settings on record: 18-24 h, at 10 µM, stronger effect = lower value.
Chain of Receptor tyrosine-protein kinase erbB-2 (Homo sapiens) (P04626 whole entry, looked up): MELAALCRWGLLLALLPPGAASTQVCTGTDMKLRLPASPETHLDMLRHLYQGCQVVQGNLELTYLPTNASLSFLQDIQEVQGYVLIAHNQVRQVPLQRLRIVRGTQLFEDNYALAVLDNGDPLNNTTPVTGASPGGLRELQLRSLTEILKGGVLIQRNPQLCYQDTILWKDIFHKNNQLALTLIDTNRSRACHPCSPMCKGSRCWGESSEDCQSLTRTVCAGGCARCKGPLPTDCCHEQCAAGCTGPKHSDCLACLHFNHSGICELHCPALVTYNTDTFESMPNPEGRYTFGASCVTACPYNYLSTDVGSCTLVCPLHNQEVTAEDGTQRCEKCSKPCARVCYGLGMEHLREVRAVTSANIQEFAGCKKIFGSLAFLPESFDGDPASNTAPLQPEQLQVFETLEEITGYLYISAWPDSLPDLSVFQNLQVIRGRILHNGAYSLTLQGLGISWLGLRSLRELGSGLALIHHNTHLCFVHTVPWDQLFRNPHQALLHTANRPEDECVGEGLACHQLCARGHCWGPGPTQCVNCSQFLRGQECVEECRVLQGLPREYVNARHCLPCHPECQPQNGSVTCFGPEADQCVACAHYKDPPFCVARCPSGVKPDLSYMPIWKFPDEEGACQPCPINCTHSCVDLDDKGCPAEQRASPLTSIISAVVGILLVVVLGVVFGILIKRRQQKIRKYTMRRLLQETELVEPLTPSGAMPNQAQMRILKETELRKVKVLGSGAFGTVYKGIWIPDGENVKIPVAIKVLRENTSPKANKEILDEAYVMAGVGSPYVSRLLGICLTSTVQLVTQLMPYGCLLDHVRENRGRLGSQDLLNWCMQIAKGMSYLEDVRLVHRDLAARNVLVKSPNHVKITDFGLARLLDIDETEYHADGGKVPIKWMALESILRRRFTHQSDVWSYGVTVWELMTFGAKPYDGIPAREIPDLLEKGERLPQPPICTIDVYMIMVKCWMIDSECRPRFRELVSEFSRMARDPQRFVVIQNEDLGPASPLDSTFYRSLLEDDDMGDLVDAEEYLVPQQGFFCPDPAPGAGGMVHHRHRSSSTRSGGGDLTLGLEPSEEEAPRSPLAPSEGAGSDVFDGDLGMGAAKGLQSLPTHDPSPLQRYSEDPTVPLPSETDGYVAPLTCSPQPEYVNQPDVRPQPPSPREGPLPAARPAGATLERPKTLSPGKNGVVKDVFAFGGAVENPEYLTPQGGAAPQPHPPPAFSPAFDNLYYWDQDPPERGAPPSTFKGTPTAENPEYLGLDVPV
Test [3] can be described thus: SK-BR-3 cell growth inhibitors, pilot screen, 24 h, human (AID 572;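 active means viability at or below 10% of carrier control in both of two separate runs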;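 further: compound exposure lasted between 18 and 24 h rather than exactly 24 h; 100% = carrier-treated control wells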). The note with it: SK-BR-3 viability, CellTiter-Glo luminescence, at 10 µM, stronger effect = lower value.
Test [4] in a line: HUVEC growth inhibition – cell-based, human, primary screen (AID 575;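 active means viability at or below 30% in both replicate assays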;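 further: 100% = median of untreated cell wells with 0.1% DMSO on each plate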). The note with it: HUVEC proliferation, CellTiter-Glo luminescence, 72 h; at 10 µM; stronger effect = lower value. A general note: In ATP-based viability assays light output follows the ATP content of the culture.
A short description of test [5]: growth inhibitors of H69AR lung tumor, primary screen, human, duplicate replicates (AID 580;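 active means viability at or under a set limit in both replicates, limit being median viability minus 3 SD, cut at about 48% in these data, passing the limit was not always enough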;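 further: 100% = mean luminescence of untreated wells and 0% = no signal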). The note with it: H69AR lung tumor cells viability, ATP luminescence, 72 h; at 10 µM; stronger effect = lower value.
Test [6] is described as follows: reversal of MRP1-mediated doxorubicin resistance, pilot screen, H69AR cells, doxorubicin co-treatment (AID 601;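 active means viability loss from added drug above about 55%, and viability with drug at most 40%, in both replicates, limit read from the data, passing the limit was not always enough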). The note with it: CellTiter-Glo, 72 h, at 10 µM; for differential viability (reversal): stronger effect = higher value.
Test [7] in a line: 384-well plate pilot, post-Golgi transport modulator project, inhibition of yeast transport mutant growth (AID 636; in the data active means inhibition above about 31%). The note with it: absorbance 615 nm, about 18 h, stronger effect = higher value.
The nature of test [8]: growth suppression of yeast trafficking mutant, preliminary HTS, modulators of trafficking downstream of Golgi apparatus project, 1536-format plate, OD 615 nm (AID 637). The settings on record: yeast transport mutant growth, absorbance 615 nm, 18 h; stronger effect = higher value.
Test [9] is described as follows: OD615 S. cerevisiae growth inhibition, permissive medium, pilot counter-assay, permissive growth control for S. cerevisiae lifespan shortening project (AID 705;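 active means growth inhibition above 25% in both replicates, a cutoff set 3 SD above the mean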). The settings on record: OD615, 24 h, at 10 µM, stronger effect = higher value.
The nature of test [10]: Restrictive medium S. cerevisiae growth inhibition, OD615, pilot screen of yeast lifespan reduction project, restrictive growth control (AID 706;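 active means growth inhibition above a set limit, 3 SD over mean compound inhibition, in both replicates, cut at about 43% in these data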;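 further: modified DeaD lifespan yeast strain shifted to restrictive glucose medium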). The note with it: OD615, 48 h, at 10 µM, stronger effect = higher value.
Test [11] is described as follows: viability gain of MRP-1-high H69AR cells under doxorubicin, pilot screen, MRP-1 activator project, CellTiter-Glo, duplicate (AID 807;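 active means viability increase at or above a cutoff of the median across tested compounds plus 3 SD, cut at about 8.5% in these data, passing the limit was not always enough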;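 further: compound pretreatment 18-22 h then 72 h combined with doxorubicin; 0% = doxorubicin alone and 100% = vehicle without doxorubicin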). The note with it: H69AR viability with doxorubicin, CellTiter-Glo luminescence; at 10 µM; stronger effect = higher value.
Test [12] can be described thus: growth suppression of beta-catenin knockout HCT116, pilot screen, human colon tumor cells (AID 823;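 active means cell viability at or below a set limit in both duplicate runs, the limit being the all-compound median minus 4 SD, cut at about 23% in these data, passing the limit was not always enough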;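 further: 0% = wells killed by 20 µM Hyamine and 100% = untreated DMSO cell wells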). The note with it: CellTiter-Glo, 60 h, at 10 µM, stronger effect = lower value.
The nature of test [13]: growth suppression of PTEN-deleted HCT116, pilot screen, cell-based, HCT116 clonal line, CellTiter-Glo (AID 824;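 active means viability at or below 27.92% in each of two runs, the all-compound median minus 4 SD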;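 further: 0% = 20 µM Hyamine control and 100% = vehicle cell control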). The note with it: 60 h, at 10 µM, stronger effect = lower value.
Test [14] in a line: inhibitors of the yeast RAM network, pilot screen, dse1pr::URA3 reporter, 5-FOA selection (AID 869;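 active means inhibition over a set limit, the all-compound mean plus 3 SD, in both replicate runs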;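 further: 0% = DMSO wells with no growth and 100% = 10 µM 1-NA-PP1 with full growth; RAM network block rescues cells from 5-FOA so hits raise OD615 growth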). The note with it: S. cerevisiae dse1pr::URA3 5-FOA growth, OD615, 2 d; at 10 µM; stronger effect = higher value; strain carries analog-sensitive mutant Cbk1 kinase.
Test [15] is described as follows: RAM signaling pathway blockade in yeast – S. cerevisiae, Pdr1DBD-CYC8 efflux-inhibited sensitized strain, primary screen (AID 1298;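 active means RAM network inhibition above 8.4% in each of two replicates, 3 SD over the compound average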;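 further: 0% = DMSO untreated cells without growth and 100% = 10 µM 1-NA-PP1 full growth; higher means more yeast growth rescued from 5-FOA killing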). The settings on record: S. cerevisiae cbk1-as DSE1-URA3 strain, 5-FOA growth OD615, 2 d; at 50 µM; stronger effect = higher value.
Where [16] appears, read: H69AR cells + 2 uM doxorubicin, measured here: viability with 2 uM doxorubicin, stronger effect = lower value.
The mark [17] stands for this setting: H69AR cells, compound alone cytotoxicity.

Records with an inconclusive call do not appear. Activity calls are given as the source filed them. Unless noted, no stated cut-off is given here; in the data, active means inhibition above about 30%; inactive means the rest.

For orientation: viability means a read-out of living cells in per cent, often relative to untreated cells. A word on the inhibition: it is the relative decrease from the control value, in per cent. On to `Cc1cc(C)n2nc(SCc3nc4ccccc4[nH]3)nc2n1`, for which the viability in test [1] was 87.5%; in test [3] it was 87.5% (inactive); in test [4] it was 98.3% (inactive); in test [5], 95.7% (inactive); in test [6] (setting [16]), 87.2%; in [6] (setting [17]) it was 95.7%. The figures for the viability in [12] and in [13] were 91.2% (inactive) and 95.5% (inactive), respectively. In test [2], the Her2 level is 81% (inactive). Moreover, in test [6] (H69AR cells + 2 uM doxorubicin), the differential viability (reversal) is 8.56% (inactive). Also, the results for the inhibition in test [7], in test [8] and in test [14] were 2.13% (inactive), 3.28% (inactive) and 1.77% (inactive), respectively. The growth inhibition was -5.58% (inactive) in test [9] and 15.5% (inactive) in [10]. The viability increase in [11] was -2.9% (inactive). Also, the RAM network inhibition in [15] is 1.24% (inactive).
On to `CCN1CCN(c2nc3c(c(=O)[nH]c(=O)n3C)n2CCSc2nc3ccccc3s2)CC1`, for which the viability in [1] was 95.5%; in [3] it was 95.5% (inactive); in test [4] it was 115% (inactive); in test [5] it was 88.6% (inactive); in test [6] (setting [16]), 97.1%; in [6] (setting [17]), 88.6%. For the same molecule, the viability is 96.9% (inactive) in [12] and 91.4% (inactive) in [13]. Further, in test [2], the Her2 level was 95% (inactive). Further, the differential viability (reversal) in test [6] (H69AR cells + 2 uM doxorubicin) was -8.44% (inactive). In addition, the inhibition in test [7] is -1.73% (inactive); in test [8], 4% (inactive); in test [14], 0.9% (inactive). Further, the growth inhibition in test [9] is 1.81% (inactive); in [10] it was -6% (inactive). Further, in test [11], the viability increase is -1.2% (inactive). Moreover, the RAM network inhibition in test [15] was -0.84% (inactive).
On to `CCOn1c(=O)c(=O)n(OCc2ccccc2)c2ccccc21`, for which the viability was 86.5% in test [1]; 86.5% (inactive) in test [3]; 78.5% (inactive) in test [4]; 83.6% (inactive) in test [5]; 74.5% in test [6] (setting [16]); 83.6% in test [6] (setting [17]). In addition, the results for the viability in [12] and in test [13] were 95.8% (inactive) and 92% (inactive), respectively. In addition, in test [2], the Her2 level was 88% (inactive). Further, the differential viability (reversal) in test [6] (H69AR cells + 2 uM doxorubicin) is 9.08% (inactive). In addition, the values for the inhibition in test [7], in test [8] and in test [14] were -2.05% (inactive), -6.33% (inactive) and 2.35% (inactive), respectively. The growth inhibition in test [9] was -14% (inactive); in test [10], -6.63% (inactive). The viability increase in test [11] was -3.35% (inactive). Moreover, the RAM network inhibition in test [15] was 3.12% (inactive).
Regarding `Cn1cccc1Cc1nnc(SCC(=O)NCC2CCCO2)n1-c1ccc(F)cc1` (stereo not given), the viability is 97.5% in test [1]; 97.5% (inactive) in test [3]; 106% (inactive) in test [4]; 91% (inactive) in [5]; 90.9% in test [6] (setting [16]); 91% in [6] (setting [17]). In addition, the viability in test [12] was 108% (inactive); in test [13], 94.7% (inactive). Moreover, the Her2 level in [2] was 90% (inactive). Also, the differential viability (reversal) in test [6] (H69AR cells + 2 uM doxorubicin) was 0.18% (inactive). For the same molecule, the values for the inhibition in test [7], in test [8] and in test [14] were -4.93% (inactive), -2.33% (inactive) and 0.02% (inactive), respectively. In addition, the growth inhibition is -11.2% (inactive) in [9] and -5.59% (inactive) in test [10]. The viability increase in test [11] was -1.1% (inactive). Moreover, the RAM network inhibition in test [15] is 6.15% (inactive).
As to `Cc1ccc2oc(=O)c3cnn(CC(=O)NCCC(C)C)c3c2c1`, the viability is 84.5% in test [1]; 84.5% (inactive) in test [3]; 95.2% (inactive) in test [4]; 88.1% (inactive) in test [5]; 72.6% in [6] (setting [16]); 88.1% in [6] (setting [17]). The viability in test [12] is 105% (inactive); in [13], 100% (inactive). The Her2 level in test [2] is 102% (inactive). In [6] (H69AR cells + 2 uM doxorubicin), the differential viability (reversal) is 15.4% (inactive). Besides, the results for the inhibition in test [7], in [8] and in [14] were -0.26% (inactive), -1.67% (inactive) and 1.22% (inactive), respectively. Besides, the values for the growth inhibition in test [9] and in test [10] were 2.22% (inactive) and -6.28% (inactive), respectively. Further, the viability increase in [11] was -1.72% (inactive). The RAM network inhibition in test [15] was 6.67% (inactive).
As for `Cc1cccc(N2CCN(C(=O)c3cc4ccccc4oc3=O)CC2)c1C`, the viability was 90.5% in [1]; 90.5% (inactive) in [3]; 98.6% (inactive) in test [4]; 100% (inactive) in [5]; 92% in test [6] (setting [16]); 100% in [6] (setting [17]). In addition, the viability is 88.5% (inactive) in test [12] and 94.3% (inactive) in [13]. Also, the Her2 level in test [2] is 116% (inactive). The differential viability (reversal) in test [6] (H69AR cells + 2 uM doxorubicin) is 8.08% (inactive). In addition, the inhibition is -6.53% (inactive) in test [7], -7.67% (inactive) in test [8] and 0.78% (inactive) in test [14]. The growth inhibition in test [9] was -4.18% (inactive); in test [10], -0.595% (inactive). The viability increase in [11] is 1.65% (inactive). In addition, the RAM network inhibition in test [15] is -1.13% (inactive).
Regarding `CSCCC(N=CC1=C(O)CC(C)(C)CC1=O)C(=O)O` (stereo not given), the viability in test [1] is 100%; in [3] it was 100% (inactive); in test [4] it was 99.4% (inactive); in test [5], 87.2% (inactive); in [6] (setting [16]) it was 89.3%; in test [6] (setting [17]), 87.2%. Further, the viability was 93.9% (inactive) in test [12] and 99.9% (inactive) in test [13]. Further, the Her2 level in test [2] was 139% (inactive). Moreover, the differential viability (reversal) in test [6] (H69AR cells + 2 uM doxorubicin) was -2.07% (inactive). Further, the inhibition was -3.21% (inactive) in [7], -6% (inactive) in [8] and 0.65% (inactive) in [14]. Besides, the growth inhibition in test [9] was 1.4% (inactive); in test [10], 1.57% (inactive). Moreover, the viability increase in [11] is 0.34% (inactive). In [15], the RAM network inhibition was 4.91% (inactive).
For `Cc1cccc(C(=O)N2CCN(C(=O)c3cccc(C)c3)C(C)C2)c1` (stereo not given), the viability in test [1] is 110%; in test [3], 110% (inactive); in test [4] it was 107% (inactive); in test [5], 90.3% (inactive); in test [6] (setting [16]), 87.7%; in test [6] (setting [17]), 90.3%. The results for the viability in [12] and in test [13] were 95.9% (inactive) and 96.2% (inactive), respectively. Further, in test [2], the Her2 level was 116% (inactive). The differential viability (reversal) in [6] (H69AR cells + 2 uM doxorubicin) was 2.61% (inactive). For the same molecule, the inhibition is -1.76% (inactive) in [7], 24.8% (inactive) in [8] and 0.75% (inactive) in [14]. The figures for the growth inhibition in test [9] and in [10] were -19.2% (inactive) and -9.12% (inactive), respectively. Besides, in test [11], the viability increase was 0.74% (inactive). In test [15], the RAM network inhibition was 0.55% (inactive).
Take `CCN(CC)C1CCCCC1NS(=O)(=O)c1ccc(Cl)cc1` (stereo not given): the viability in test [1] was 104%; in [3], 104% (inactive); in test [4], 90.8% (inactive); in [5], 101% (inactive); in [6] (setting [16]) it was 87.8%; in test [6] (setting [17]), 101%. The viability in [12] is 86.5% (inactive); in [13], 92.6% (inactive). For the same molecule, the Her2 level in test [2] was 116% (inactive). Besides, in test [6] (H69AR cells + 2 uM doxorubicin), the differential viability (reversal) is 13.1% (inactive). Moreover, the figures for the inhibition in [7], in [8] and in test [14] were -3.6% (inactive), 3.28% (inactive) and 1.03% (inactive), respectively. Moreover, the growth inhibition was -12% (inactive) in test [9] and -3.99% (inactive) in [10]. Besides, the viability increase in test [11] was -1.53% (inactive). Besides, the RAM network inhibition in test [15] was 5.81% (inactive).
For `Cc1cccc(-n2ncc3c(NCCCO)ncnc32)c1`, the viability in test [1] was 95.5%; in [3], 95.5% (inactive); in test [4], 86.4% (inactive); in test [5] it was 88.3% (inactive); in [6] (setting [16]), 80.7%; in [6] (setting [17]), 88.3%. Further, the viability in test [12] is 112% (inactive); in test [13] it was 104% (inactive). Also, the Her2 level in test [2] was 118% (inactive). Moreover, the differential viability (reversal) in test [6] (H69AR cells + 2 uM doxorubicin) was 7.59% (inactive). Also, the values for the inhibition in [7], in [8] and in [14] were 2.4% (inactive), -2.5% (inactive) and 0.64% (inactive), respectively. For the same molecule, the growth inhibition is -12.1% (inactive) in [9] and -8.93% (inactive) in test [10]. Moreover, the viability increase in test [11] was 0.27% (inactive). Also, in test [15], the RAM network inhibition was -0.67% (inactive).
